{"source": "paper PMC4552634", "about": "“A New Set of Chemical Starting Points with Plasmodium falciparum Transmission-Blocking Potential for Antimalarial Drug Discovery” (PLoS ONE, 2015)", "note": "Among all 13,000 compounds or so, about 3,200 (25%) showed an effect of 50% or more. The list shows a part of the results.", "data": [{"test_system": "P. falciparum stage V gametocytes", "design": "BacTiter-Glo ATP luminescence viability of purified stage V gametocytes in 384-well plates, per cent inhibition versus DMSO", "settings": "48 h, 5 µM; inhibitor", "units": {"% Inhibition": "%"}, "values": [{"smiles": "CN(C)CCCc1cc(NC(=O)Nc2cccc(Cl)c2Cl)ccc1I", "note": "[TCMDC-139132]", "% Inhibition": -49.28}, {"smiles": "CCCC1(NC[C@@H](O)[C@H](Cc2ccccc2)NC(=O)c2cc(NCC)cc(N3CCCCS3(=O)=O)c2)CCCC1", "note": "[TCMDC-135261]", "% Inhibition": 38.92}, {"smiles": "CCOC(=O)C1=C(C)NC2=C(C(=O)C(C(=O)OC)C(C)C2)C1c1cc(Br)c(OCC)c(OC)c1", "note": "(stereo not drawn) [TCMDC-125139]", "% Inhibition": 94.17}, {"smiles": "CCC(CC(C)C(=O)O)=C(c1ccccc1)c1ccccc1", "note": "(stereo not drawn) [TCMDC-131707]", "% Inhibition": -2.137}, {"smiles": "CC1CC(C)CN(CC(O)CNC(=O)Nc2ccc(Br)cc2)C1", "note": "(stereo not shown) [TCMDC-134636]", "% Inhibition": 5.991}, {"smiles": "COC(=O)c1ccc(NC(=O)Nc2ccc(Cn3ncc(N4CCCNCC4)c(Cl)c3=O)cc2)cc1", "note": "[TCMDC-133315]", "% Inhibition": -30.5}, {"smiles": "COc1cccc(CNC[C@@H](O)[C@H](Cc2ccccc2)NC(=O)c2cc(OC(C)C)cc(N3CCCCS3(=O)=O)c2)c1", "note": "[TCMDC-134522]", "% Inhibition": -6.565}, {"smiles": "O=C(N[C@@H](Cc1ccccc1)C(=O)NCCN1CCOCC1)c1ccc(O)c(-c2ccc(Cl)c(Cl)c2)c1", "note": "[TCMDC-140851]", "% Inhibition": 14.71}, {"smiles": "Cc1cccc2[nH]c(-c3cccc(-c4ccc(NC(=O)Nc5ccc(Cl)cc5)cc4)c3)nc12", "note": "[TCMDC-133177]", "% Inhibition": 12.12}, {"smiles": "O=C(Nc1ccc(C(F)(F)F)cc1)Nc1ccccc1N1CCNCC1", "note": "[TCMDC-133726]", "% Inhibition": 29.85}, {"smiles": "CC(NCCC1CCC(NC(=O)N[C@H](C)C(O)(c2ccccc2)c2ccccc2)CC1)c1cccc2ccccc12", "note": "(stereo partly shown) [TCMDC-136378]", "% Inhibition": 64.1}, {"smiles": "CCNc1cc(C(=O)N[C@@H](Cc2ccccc2)[C@H](O)CNCCc2cccc3ccccc23)cc(N2CCCC2=O)c1", "note": "[TCMDC-134568]", "% Inhibition": -9.566}, {"smiles": "COc1ccc(-c2ccc(NC(=O)c3ccc(C#N)cc3)cc2)cc1CN1CCCN(C)CC1", "note": "[TCMDC-132517]", "% Inhibition": 41.17}, {"smiles": "COc1ccc(Nc2nccc(N3CCC(NC(=O)c4cccc(C#N)c4)C3)n2)cc1", "note": "(stereo not shown) [TCMDC-133609]", "% Inhibition": -14.42}, {"smiles": "COc1ccc(Nc2nc(NN=Cc3cc(Br)c(O)cc3O)nc(Nc3ccc([N+](=O)[O-])cc3)n2)cc1", "note": "[TCMDC-124181]", "% Inhibition": 28.04}, {"smiles": "Cc1ccccc1C1CCN(C2CCC(NC(=O)/C=C/c3cccc(Cl)c3)CC2)CC1", "note": "(stereo not shown) [TCMDC-133508]", "% Inhibition": -91.25}, {"smiles": "FC(F)(F)c1ccc(CNCC2CCN(Cc3ccc4c(c3)OCO4)CC2)cc1", "note": "[TCMDC-141674]", "% Inhibition": 9.475}, {"smiles": "CN(C)Cc1cccc(-c2ccc(NC(=O)c3ccc4c(=O)n(CC5CCCO5)cnc4c3)cc2)c1", "note": "(stereo not drawn) [TCMDC-132365]", "% Inhibition": 80.9}, {"smiles": "Cc1noc(C)c1-c1cccc(C(=O)NC2CCN(CCNC(=O)C(c3ccccc3)c3ccccc3)CC2)c1", "note": "[TCMDC-133354]", "% Inhibition": 85.49}, {"smiles": "CCN1CCN(c2cc(C)c3cc(NC(=O)c4cncc(Br)c4)ccc3n2)CC1", "note": "[TCMDC-125571]", "% Inhibition": -6.09}, {"smiles": "COc1ccccc1C1CCN(C2CCC(NC(=O)c3ccc4nc(-c5ccc(C)cc5)[nH]c4c3)CC2)CC1", "note": "(stereo not shown) [TCMDC-133556]", "% Inhibition": 115.6}, {"smiles": "O=C(Nc1cccc(CN2CCCN(Cc3ccc4c(c3)OCO4)CC2)c1)c1ccc(-c2ccccc2)cc1", "note": "[TCMDC-134593]", "% Inhibition": -55.86}, {"smiles": "COc1ccc2nc(C)cc(NN=Cc3cccc([N+](=O)[O-])c3)c2c1", "note": "[TCMDC-123972]", "% Inhibition": 49.98}, {"smiles": "CN(C)CCNC(=O)c1ccc2c(c1)n(C1CCN(S(=O)(=O)c3ccc(-c4ccccc4)cc3)CC1)c(=O)n2CC1CCCCC1", "note": "[TCMDC-135414]", "% Inhibition": 22.96}, {"smiles": "Cc1cc(C)c(NC(=O)N[C@H]2CCN(CCCCCNC(=O)/C=C/c3ccc(Cl)c(Cl)c3)C2)c(C)c1", "note": "[TCMDC-139513]", "% Inhibition": 86.25}, {"smiles": "COc1ccc2ncc(F)c(CCN3CCC(NCc4cnc5c(c4)NC(=O)CS5)CC3)c2c1", "note": "[TCMDC-134490]", "% Inhibition": 87.27}, {"smiles": "COc1ccc(NC(=O)Nc2ccc(-c3ccccc3)cc2)cc1Cn1nc(Cl)c(N2CCCNCC2)cc1=O", "note": "[TCMDC-141724]", "% Inhibition": 21.4}, {"smiles": "COc1ccc(CNCc2ccc(-c3ccc(-c4nc5cc(C(F)(F)F)ccc5[nH]4)s3)cc2)cc1.O=C(O)C(F)(F)F", "note": "[TCMDC-132719]", "% Inhibition": -32.49}, {"smiles": "CC(C)C[C@H]1c2[nH]c3ccc(Cl)cc3c2CCN1C(=O)CCc1ccccc1", "note": "[TCMDC-135179]", "% Inhibition": 1.219}, {"smiles": "c1cc(C2=NC3CCCCC3N2)ccc1OCCCCCOc1ccc(C2=NC3CCCCC3N2)cc1", "note": "(stereo not shown) [TCMDC-137802]", "% Inhibition": 132.6}, {"smiles": "COc1ccc(Nc2ncc3c(-c4cccc(NC(=O)Cc5cccnc5)c4)c[nH]c3n2)cc1OC", "note": "[TCMDC-135285]", "% Inhibition": -50.17}, {"smiles": "CC(C)c1ccc(NC(=O)c2ccc(CN3CCCN(CC4CCCCC4)CC3)cc2)cc1", "note": "[TCMDC-136417]", "% Inhibition": -19.72}, {"smiles": "Cc1cc(N2CCCC2)nc(Nc2ccc(NC(=O)c3ccccc3F)cc2)n1", "note": "[TCMDC-124710]", "% Inhibition": -34.77}, {"smiles": "CCOc1ccc2nc(C)cc(NN=Cc3ccccc3F)c2c1", "note": "[TCMDC-142092]", "% Inhibition": 61.8}, {"smiles": "Cc1ccc(Nc2nc3cc(Nc4ccnc(Nc5cccc(CS(C)(=O)=O)c5)n4)ccc3o2)cc1", "note": "[TCMDC-141957]", "% Inhibition": -56.36}, {"smiles": "COc1cc(NC(=O)c2ccc3oc4ccccc4c3c2)ccc1OCCN1CCCCC1", "note": "[TCMDC-140701]", "% Inhibition": -7.89}, {"smiles": "CC(C)C[C@H](NC(=O)c1ccc(OCCN2CCOCC2)cc1)C(=O)N[C@H](/C=N/NC(=O)c1ccccc1)CCc1ccccc1", "note": "[TCMDC-135817]", "% Inhibition": 2.96}, {"smiles": "COc1cc2nc(Nc3ccc4c(c3)OCCO4)nc(N)c2cc1OC.Cl", "note": "[TCMDC-131882]", "% Inhibition": -45.81}, {"smiles": "Nc1nc(F)nc2nc[nH]c12", "note": "[TCMDC-124283]", "% Inhibition": 4.967}, {"smiles": "CCN1CCC(N(Cc2ccc(-c3ccc(C(F)(F)F)cc3)cc2)C(=O)Cn2c(CCc3cccc(F)c3F)cc(=O)c3ccc(OCc4ccccc4)cc32)CC1", "note": "[TCMDC-141292]", "% Inhibition": 107.3}, {"smiles": "CS(=O)(=O)c1cccc2sc(N3CCN(C(=O)c4ccc([N+](=O)[O-])o4)CC3)nc12", "note": "[TCMDC-124930]", "% Inhibition": 105}, {"smiles": "COc1ccc(C2C(C(=O)Nc3ccc(C)cc3Br)c3ccccc3C(=O)N2C)cc1", "note": "(stereo not drawn) [TCMDC-123597]", "% Inhibition": -11.57}, {"smiles": "CC(C)N1CCN(CCCCNc2c3ccccc3nc3ccccc23)CC1", "note": "[TCMDC-137573]", "% Inhibition": 93.57}, {"smiles": "Cc1noc(C)c1-c1cccc(CNCc2ccc(-c3cccc(-c4nc5ccccc5[nH]4)c3)cc2)c1.O=C(O)C(F)(F)F", "note": "[TCMDC-132565]", "% Inhibition": -39.99}, {"smiles": "CC[C@H]1CN2CC[C@@H]1C[C@H]2[C@H](O)c1cc(N2CCC(O)CC2)nc2ccc(OC)cc12", "note": "[TCMDC-141415]", "% Inhibition": 17.87}, {"smiles": "O=C(/C=C/c1ccc(Cl)c(Cl)c1)NCCCCCN1CCC(NC(=O)Nc2ccc(Cl)c(C(F)(F)F)c2)CC1", "note": "[TCMDC-135730]", "% Inhibition": 1.176}, {"smiles": "O=S(=O)(NC1CCN(c2ccnc3cc(Cl)ccc23)C1)c1ccc(C(F)(F)F)cc1", "note": "(stereo not drawn) [TCMDC-133662]", "% Inhibition": -7.86}, {"smiles": "COc1ccc(CNC2CCN(C)CC2)cc1-c1ccc(S(=O)(=O)NCCc2ccccn2)c(F)c1", "note": "[TCMDC-132264]", "% Inhibition": 102.9}, {"smiles": "COc1ccc(C2CC(=O)C3=C(C2)NC(C)=C(C(=O)OC(C)C)C3c2cccc(O)c2)cc1OC", "note": "(stereo not drawn) [TCMDC-125636]", "% Inhibition": 49.05}, {"smiles": "O=C(Nc1cccc2ccccc12)N1CCC(NS(=O)(=O)c2cccc(C(F)(F)F)c2)CC1", "note": "[TCMDC-139437]", "% Inhibition": -43.48}, {"smiles": "Cc1cc(NC(=O)c2cccs2)ccc1OC1CCN(Cc2ccc(F)cc2)CC1", "note": "[TCMDC-133743]", "% Inhibition": 2.358}, {"smiles": "O=C(N1CCN(c2ccc(C(F)(F)F)cc2[N+](=O)[O-])CC1)C(Cl)(Cl)Cl", "note": "[TCMDC-124371]", "% Inhibition": -2.22}, {"smiles": "Cc1ccc(NC(=O)c2ccc(CN3CCCN(CCC(C)C)CC3)cc2)cc1F", "note": "[TCMDC-136410]", "% Inhibition": -21.57}, {"smiles": "CC(C)n1cc2c(ccc3nc(N)nc(N)c32)n1", "note": "[TCMDC-137865]", "% Inhibition": -36.93}, {"smiles": "Cn1c(N)c(N=O)c(=O)[nH]c1=O", "note": "[TCMDC-123469]", "% Inhibition": -4.943}, {"smiles": "Nc1ncc(-c2ccsc2)cc1-c1nc2ccccc2[nH]1", "note": "[TCMDC-133557]", "% Inhibition": 13.31}, {"smiles": "CCc1cn2c3c(cc(C(=O)N[C@@H](Cc4ccccc4)[C@H](O)CNC4CC4)cc13)N(CC)S(=O)(=O)CC2", "note": "[TCMDC-135553]", "% Inhibition": 73.35}, {"smiles": "CCCCc1ccc(S(=O)(=O)Nc2ccc3c(c2)CCN(Cc2c[nH]c4cnccc24)CC3)cc1", "note": "[TCMDC-136797]", "% Inhibition": -5.765}, {"smiles": "COc1cccc(CN(C(=O)Nc2ccccc2F)[C@H]2C[C@H]3C(=O)Nc4cc(F)ccc4C(=O)N3C2)c1", "note": "[TCMDC-134304]", "% Inhibition": 17.59}, {"smiles": "O=C(/C=C/c1ccccc1F)NC1CCC(CCN2CCc3ccc(-c4cccnc4)cc3CC2)CC1", "note": "(stereo not shown) [TCMDC-140229]", "% Inhibition": -63.4}, {"smiles": "O=C(C=Cc1ccc(Cl)c(Cl)c1)NCCCCCN1CCC(c2[nH]nc3ccccc23)CC1", "note": "[TCMDC-139402]", "% Inhibition": -6.391}, {"smiles": "Cc1cc(OCCCN2CCC(NS(=O)(=O)c3cccc(Br)c3)C2)c2ccccc2n1", "note": "(stereo not drawn) [TCMDC-136283]", "% Inhibition": -24.53}, {"smiles": "CC(=O)c1c(Cc2cccc(C(F)(F)F)c2)c[nH]c1C", "note": "[TCMDC-124434]", "% Inhibition": -10.65}, {"smiles": "CC(C)(C)c1ccc(S(=O)(=O)Nc2cc(Cl)ccc2Cn2ccc(N3CCNCC3)nc2=O)cc1", "note": "[TCMDC-132581]", "% Inhibition": 5.996}, {"smiles": "CCn1c(-c2nc(-c3ccnc(N4CCN(C)CC4)c3)cnc2N)nc2cc(S(C)(=O)=O)ccc21", "note": "[TCMDC-134155]", "% Inhibition": 31.49}, {"smiles": "COc1cc(F)c2ncc(Cl)c(CCN3CCC(NCc4cc5c(cn4)OCCO5)CC3)c2c1", "note": "[TCMDC-134284]", "% Inhibition": 7.425}, {"smiles": "N#Cc1cccc(NC(=O)Nc2cccc(-c3ccc(-c4nc5ccc(C(F)(F)F)cc5[nH]4)cc3)c2)c1", "note": "[TCMDC-133191]", "% Inhibition": -49.97}]}]}
